Only some compounds are listed: those with a hit (about 1.5% of all), similar ones and a draw of the others.
PI5P4Ka inh: qHTS for Inhibitors of phosphatidylinositol 5-phosphate 4-kinase (PI5P4K); Phosphatidylinositol 5-phosphate 4-kinase type-2 alpha (Homo sapiens), P48426; PI5P4Kalpha enzyme, ADP-Glo luminescence, 60 min; active compounds read low; max response, %; 330,000 compounds, 1.2% hits; AID 652105, 2013; active means max response of -50% or lower; inconclusive means between -30% and -50%; inactive means -30% or higher; further: value at the top dose of about 77 µM; on the % scale 0 is the no-effect control and ±100 the full control effect
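PI5P4Kalpha ADP-Glo assay; 5 microM ATP final; 60 min RT reaction; HEPES pH 7.4/EGTA/CHAPS, 5% DMSO; controls lacking substrate or enzyme; luminescent end-point.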
FEN1 inh-1: qHTS Assay for the Inhibitors of Human Flap endonuclease 1 (FEN1); AID 588795, 2011; Potency, µM (series often up to 114 µM), inactives show at the highest dose activity change, negative = inhibition, usual class: inhibitors; P39748; Recombinant FEN1 flap cleavage, fluorescence, 15 min; 390,000 compounds, 0.35% hits; further: potency means the concentration at half of the fitted maximal effect; on the % scale 0 is the no-effect control and ±100 the full control effect; nearly all actives have a fitted effect of over 65% in size
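With each library titrated from low to high concentration, compounds met 10 nM FEN1 for 15 min at room temperature before 50 nM substrate was added; readings at 0 and 15 min fed four-parameter Hill curve fits.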
APE1 inh: qHTS Assay for Inhibitors of the Human Apurinic/apyrimidinic Endonuclease 1 (APE1); 350,000 compounds, 0.35% hits; DNA repair nuclease/redox regulator APEX1 (Homo sapiens), P27695; Potency, µM (doses to about 65.8 µM), without a hit: top-dose activity change, negative = inhibition, most hits filed as inhibitors; recombinant APE1, TAMRA/BHQ-2 abasic DNA cleavage fluorescence;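 further: potency means the concentration at half of the fitted maximal effect; plate controls were vehicle for no effect and reference inhibitor for full effect; nearly all actives have a fitted effect of over 55% in size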
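Substrate: short duplex with […] THF abasic site, 5'-TAMRA and 3'-BHQ-2, 50 nM final. APE1 at 0.75 nM, preincubated 15 min RT with compound. Fluorescence increase from first to third read measured activity.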
BLM inh: qHTS Assay for Inhibitors of Bloom's syndrome helicase (BLM) | RecQ-like DNA helicase BLM (Homo sapiens), P54132 | recombinant BLM DNA unwinding, fluorescence dequenching | 350,000 compounds, 0.2% hits | Potency, µM (series often up to 56.1 µM), without a hit: top-dose activity change, negative = inhibition, hits mostly inhibitors;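 further: potency means the concentration at half of the fitted maximal effect; plate controls were vehicle for no effect and no enzyme for full effect; nearly all actives have a fitted effect of over 35% in size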
RECQ1 helicase: qHTS Assay for Inhibitors of RecQ-Like Dna Helicase 1 (RECQ1). ATP-dependent DNA helicase Q1 (Homo sapiens), P46063. RECQ1 DNA unwinding, red fluorescence kinetic read. Potency, µM (highest dose often 57.3 µM), for the others: at the highest dose activity, negative = inhibition, most hits filed as inhibitors. 240,000 compounds, 0.54% hits;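 further: potency means the concentration at half of the fitted maximal effect; plate controls were vehicle for no effect and no enzyme for full effect; nearly all actives have a fitted effect of over 30% in size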
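RECQ1T1 50 nM; forked duplex (20 bp + 30-nt ss tails) 200 nM, ATP 2 mM final; pH 8.0, 2 mM MgCl2, 2.5 ug/ml poly(dI-dC); 15 min compound preincubation; discontinuous kinetic read over 2 h at RT.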
GCN5L2 inh-1: qHTS Assay for Inhibitors of GCN5L2 | GCN5L2 HAT assay, ThioGlo1 CoA-SH fluorescence | Potency, µM (titrated, usually from 58.9 µM), for the others: top-dose activity change, negative = inhibition, hits mostly inhibitors | 390,000 compounds, 0.21% hits; further: potency means the concentration at half of the fitted maximal effect; on the % scale 0 is the no-effect control and ±100 the full control effect
Target sequence (Q92830 whole entry, looked up): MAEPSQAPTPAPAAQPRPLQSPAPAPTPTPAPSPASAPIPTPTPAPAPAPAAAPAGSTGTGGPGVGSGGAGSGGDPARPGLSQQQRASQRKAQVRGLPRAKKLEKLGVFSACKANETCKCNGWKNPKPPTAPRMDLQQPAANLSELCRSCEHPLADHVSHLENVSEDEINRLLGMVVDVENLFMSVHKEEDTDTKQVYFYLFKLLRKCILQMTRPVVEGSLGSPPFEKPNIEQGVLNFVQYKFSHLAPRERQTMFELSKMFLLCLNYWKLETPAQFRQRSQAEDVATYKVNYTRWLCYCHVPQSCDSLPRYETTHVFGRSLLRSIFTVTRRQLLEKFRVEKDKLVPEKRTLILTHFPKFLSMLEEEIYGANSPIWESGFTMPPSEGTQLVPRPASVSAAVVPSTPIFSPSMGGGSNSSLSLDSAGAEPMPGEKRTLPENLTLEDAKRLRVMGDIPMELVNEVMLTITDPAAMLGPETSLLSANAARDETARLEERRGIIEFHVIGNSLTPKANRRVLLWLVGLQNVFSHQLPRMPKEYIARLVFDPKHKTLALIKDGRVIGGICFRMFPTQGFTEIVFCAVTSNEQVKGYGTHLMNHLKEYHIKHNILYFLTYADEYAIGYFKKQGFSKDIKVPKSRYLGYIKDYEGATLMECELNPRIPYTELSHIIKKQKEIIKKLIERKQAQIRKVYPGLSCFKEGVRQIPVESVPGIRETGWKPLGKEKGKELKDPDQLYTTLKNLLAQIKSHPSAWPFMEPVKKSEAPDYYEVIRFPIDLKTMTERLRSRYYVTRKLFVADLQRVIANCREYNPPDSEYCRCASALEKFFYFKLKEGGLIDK
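Titration-based screen in which CoA formation is detected via maleimide probe ThioGlo1 (50uM) turning fluorescent on thiol reaction; substrates H3(1-25) 75uM and acetyl-CoA 70uM, GCN5L2 20nM, 20 min incubation at room temperature.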
GCN5L2 inh-2: qHTS Assay for Inhibitors of GCN5L2: Hit confirmation | 140 compounds, 70% hits | shares compounds with GCN5L2 inh-1 | GCN5L2 HAT, ThioGlo1 CoA fluorescence, 20 min | Potency, µM, most hits filed as inhibitors
FEN1 inh-2: qHTS Assay for the Inhibitors of FEN1: Confirmatory Assay for Cherry-picked Compounds | shares compounds with FEN1 inh-1 | FEN1 flap cleavage, TAMRA/BHQ2 fluorogenic DNA substrate | Potency, µM, most hits filed as inhibitors | 880 compounds, 79% hits | AID 720498, 2013; further: potency means the concentration at half of the fitted maximal effect; nearly all actives have a fitted effect of over 60% in size
ADP-Glo counter: qHTS for Inhibitors of PI5P4K: ADP-Glo counter assay | shares compounds with PI5P4Ka inh | ADP-Glo detection counter-screen, luciferase luminescence, no enzyme | Potency, µM (doses to about 76.9 µM), inactives show at the top dose activity change, negative = inhibition, most hits filed as inhibitors | 1,100 tested, under 10 active | AID 743285, 2014
An asterisk follows results filed as active; i = inactive; ? = inconclusive; . = no result given. Unless noted, the call rests on the fitted dose curve; in most records, active means well fitted curve in the direction sought with a large enough effect; inconclusive means small, poorly fitted or top-dose-only effect, or another doubt; inactive means no such curve, though single readings can be large; an effect the other way counts as inactive or inconclusive.

SMILES | PI5P4Ka inh | FEN1 inh-1 | APE1 inh | BLM inh | RECQ1 helicase | GCN5L2 inh-1 | GCN5L2 inh-2 | others
O=C(Nc1cccc(C(F)(F)F)c1)c1ccc2nc(-c3ccco3)c(-c3ccco3)nc2c1 | -102* | ? | 14% | ? | i | ? | 18*
CCSc1ncc(Cl)c(C(=O)Nc2sc3c(c2C(=O)NCCOC)CCCC3)n1 | . | -8% | . | . | . | . | .
CSc1ccc(/C=N/Nc2cccc(C(=O)O)c2)cc1 | -99* | 22µM* | 2.2µM* | 147% | 32µM* | ? | ? | FEN1 inh-2=43*
N#Cc1c(SCC(=O)Nc2nc3ccc(Br)cc3s2)sc2c(O)cc(=O)[nH]c12 | -102* | 28µM* | -59% | -14% | . | ? | . | FEN1 inh-2=?;ADP-Glo counter=6%
N#Cc1ccccc1NC(=O)CSc1nnc(-c2ccccc2)n1-c1ccccc1 | 3 | -2% | -1% | -4% | i | -22% | .
Cc1ccc(S(=O)(=O)/N=C2/NC(=O)/C(=C\c3cc(Br)cc(Br)c3O)S2)cc1 | -78* | 28µM* | 44% | ? | . | 16µM* | 11*
O=C(Nc1ccc(Cl)cc1Cl)c1cnn2c1NC(=C1CC1)C=C2C(F)F | . | -6% | . | . | . | . | .
c1ccc2sc(SN3CCOCC3)nc2c1 | -76* | -2% | 1% | -1% | i | ? | 14*
O=C(Nc1ccc(S(=O)(=O)Nc2nccs2)cc1)c1ccncc1 | 1 | . | . | . | . | . | .
CC1=NN(c2cccc(C(=O)O)c2)C(=O)/C1=C\C=C\c1ccco1 | -80* | 22µM* | 2% | 18% | 0% | ? | ? | FEN1 inh-2=24*
CCCC[C@H]1CCCO[C@@](C(=O)NCCN2CCOCC2)(C(F)(F)F)C1 | . | -2% | -1% | -11% | 9% | . | .
Cc1ccc(NC(=O)c2c(NC(=O)C(F)(F)F)sc3c2CCCCC3)cc1 | . | ? | . | -17% | . | -5% | .
Cc1cc(=O)n2[nH]c(-c3ccc(F)cc3)cc2n1 | -8 | -2% | -10% | 3% | i | -13% | .
CCCC(=O)Nc1ccc(-c2cn3cccnc3n2)cc1 | 3 | 1% | 4% | -1% | . | 32µM* | 20*
CC(C)(O)C1Cc2cc(/C=C/C(=O)O)c(O)cc2O1 (stereo not drawn) | -66* | 0% | 4% | -5% | -6% | 10µM* | 9.1*
CC(=O)C(=O)O | . | . | -2% | -6% | -3% | 0% | .
Cc1ccc(C(=O)C[n+]2cccc3cccc(O)c32)cc1 | . | -9% | . | . | . | . | .
CCN(CC(=O)Nc1c(F)cccc1F)C(=O)/C=C/c1ccc2ccccc2n1 | -100* | 50µM* | 1.7µM* | . | . | ? | 23* | FEN1 inh-2=76*
CC(C)(C(=O)N1CCC1(C)C(=O)NS(=O)(=O)c1ccc(C#N)cc1)c1ccccc1 (stereo not drawn) | -25 | . | . | . | . | . | . | ADP-Glo counter=-4%
COc1cccc2c1C1(O)C2CCCCCCCCCC12OCCCO2 (stereo not drawn) | -5 | 4% | . | . | . | . | .
CCc1ccc(CN(Cc2cn[nH]c2-c2ccc(OC)cc2)C(=O)Nc2cc(Cl)ccc2OC)cc1 | . | -23% | . | -4% | . | -5% | .
CCCC(=O)Nc1cccc(-c2cn3cccnc3n2)c1 | -2 | 22% | -2% | 1% | -1% | -15% | .
CC(NC(=O)c1sc2cc([N+](=O)[O-])ccc2c1Cl)C(C)(C)C (stereo not drawn) | -52* | -5% | -1% | -2% | -9% | ? | 3.6* | ADP-Glo counter=-3%
Cc1ccc(N2C(=O)C3C4C=CC(CC4)C3C2=O)cc1[N+](=O)[O-] (stereo not drawn) | 2 | 1% | 20% | -4% | . | ? | 16*
COc1ccccc1Nc1nc(NCCCN(C)C)nc(N)c1[N+](=O)[O-] | 0 | 56µM* | -6% | ? | -5% | -9% | . | FEN1 inh-2=60*
SMILES | PI5P4Ka inh | FEN1 inh-1 | APE1 inh | BLM inh | RECQ1 helicase | GCN5L2 inh-1 | GCN5L2 inh-2 | others
Cc1ccccc1OCC(=O)Nc1cc(C)c(O)c(-c2nc3ccccc3o2)c1 | . | 0% | . | . | . | . | .
C#Cc1cccc(Nc2ncnc3cc(OC)c(OC)cc23)c1 | . | . | -3% | . | i | -15% | .
ClC(Cl)(c1nnnn1-c1ccccc1)c1nnnn1-c1ccccc1 | ? | 50µM* | 1% | -5% | 3% | 22µM* | 8.1*
COc1cc2c(c(OC)c1OC)-c1c(cc(OC)c(OC)c1OC)CC(C)C(C)C2 (stereo not drawn) | . | . | -1% | -12% | -7% | 0% | .
O=C(O)CCc1nn2cc(-c3ccccc3)nc2[nH]c1=O | -12 | 8% | -6% | 2% | i | ? | 32*
Cc1nc2nc(-c3cccs3)cn2nc1C | -14 | 13% | 2% | -2% | i | ? | 36*
O=C(CN1C(=O)/C(=C2\SC(=S)N(CCS(=O)(=O)O)C2=O)c2ccccc21)Nc1cccc(Br)c1 | -97* | ? | 6.7µM* | -15% | . | 20µM* | 11*
CC1CCCCC1NC(=O)COC(=O)c1ccc([N+](=O)[O-])o1 (stereo not drawn) | -4 | -26% | -41% | . | . | -2% | . | FEN1 inh-2=9.5*
